In PMC12136788:
Numbering of substitutions follows the chain as printed. The full ranking holds about 5,800 sequences; the median of “enrichment r” is about 0.54, and the highest 2% start at about 16. The sample as a whole holds a higher share of the highest values than the screen did.

B1: chr11:118750849:118750950:-|3pUTR|ENSG00000110367|msi1|total|mutant (ssRNA)
RNA: GGGAGUUCUACAGUCCGACGAUCAUUCCCGAAAGUACUUUGGCCUCGUGCUGCCGAGAGCAGAUUUCUAUGGUACCCUGUGUCCGUAAAGGGGCCCAGAAAUCUGGGAUGUACUGUUUGCUGCCACACUGUCUCAUCCCGUACCAACAGAGGAUUGAGCAUCA
B2: chr10:32033860:32033975:-|CDS|ENSG00000170759|unk|FALSE|unique (ssRNA)
RNA: GGGAGUUCUACAGUCCGACGAUCCACAGUGGAUAAAGAUAUUACUCUUACCAAUGAUAAACCAGCAACCGCAAUUGGAGUUAUAGGAAAUUUUACUGAUGCUGAAAGAAGAAAGUGUGAAGAAGAAAUUGCUAAAUUAUACAACAACAGAGGAUUGAGCAUCA
B3: chr2:205797254:205797461:+|3pUTR|ENSG00000118257|msi1|FALSE|unique (ssRNA)
RNA: GGGAGUUCUACAGUCCGACGAUCUCACCCUCCCAUGAUGCGCAGUGUUCAGAAAGCUGGUAAGUCCUAGGGAUUUCCAGAAGUAGCCUGCAGAAGAAGGUAAGUUUGAAAGCCACUCCAGGGGUCCUGAUGCUGUCAUGCUCACAACAGAGGAUUGAGCAUCA
B4: ENSG00000107863:be:win_2651|CDS|ENSG00000107863|bound_else_gene|NA|bound_elsewhere_windowed (ssRNA)
RNA: GGGAGUUCUACAGUCCGACGAUCAGGGUCUGGAUGAUUACAGAGAAGAUGCAAAAUUGUCCUUUAAGCACGUAUCUAGUCUGAAGGGAAUCAAGAUCGCAGACAGCCAAAAGUCAUCAGAAGACUCUGGGUCCAGAAAAGAUUCAACAGAGGAUUGAGCAUCA
B5: chr10:74136666:74136778:-|CDS|ENSG00000185009|unk|FALSE|unique (ssRNA)
RNA: GGGAGUUCUACAGUCCGACGAUCUUCAGAGGCUGCAAUUAAGGAUAAUGUGGUCAUAGUAUAUGAACUCUUAGAAGAAAUGUUAGACAAUGGAUUUCCACUGGCUACCGAAUCUAACAUUUUGAAAGAAUUGAUUAAACCACCCAACAGAGGAUUGAGCAUCA
B6: chr1:94529602:94529703:-|3pUTR|ENSG00000117525|msi1|total|mutant (ssRNA)
RNA: GGGAGUUCUACAGUCCGACGAUCUGGAAGGAAAUUGGGUGCAUUUCCCGGACUUUUCUAACAUAUGUCUAUAAUACCGUGUUCCGGUUCUUUUUUUUUUCAGGAAUACAUUUGGAAAUUCAAAACAAUUGGCAAACUUUGUAUCAACAGAGGAUUGAGCAUCA
B7: chr5:43295829:43295944:-|CDS|ENSG00000112972|unk|FALSE|unique (ssRNA)
RNA: GGGAGUUCUACAGUCCGACGAUCAAUAUCCUAGCUUUAUUCUAAAGUCAAACUUUAAAAUUUCAUGGCUUAUAUGAAUUUCAUAGUUUCCUUGGACUUCUCUUUCAGAGGGAAAUGAUAAAGAUUUUACCUUGAAUGAUUUUGCAACAGAGGAUUGAGCAUCA
B8: chr11:58422334:58423261:-|CDS|ENSG00000172365|control|control|control (ssRNA)
RNA: GGGAGUUCUACAGUCCGACGAUCACACACUAGUGAGGUGAUUCUGGUUUUUAUGUCAAGCUUUAAUAUCUUUUUUGUUCUUCUAGUUAUCUUUAUCUCCUACUUGUUCAUAUUCAUCACCAUCUUGAAGAUGCAUUCAGCUAACAACAGAGGAUUGAGCAUCA
B9: chr3:125228010:125228111:-|3pUTR|ENSG00000163848|msi1|FALSE|unique (ssRNA)
RNA: GGGAGUUCUACAGUCCGACGAUCAGUUCUCUUCAUAUUUCAUAACUACAUUUCAAUAAUUCUAAACUUUCUACAUUGAUUUUUAGAUACUUAUUUUUCAAGCUUGGUUUCUCAGCUGAUCAGAUGAAUUUAUUCAACUUCAAUCAACAGAGGAUUGAGCAUCA
B10: chr1:93888438:93888539:-|3pUTR|ENSG00000023909|msi1|FALSE|unique (ssRNA)
RNA: GGGAGUUCUACAGUCCGACGAUCAGAUAUUUUUCCUGUCAUUGAUGAGAUAUAUCAGAGUAACUGGAGUAGCUGGGAUUUACUAGUAGUGUAAAUAAAAUUCACUCUUCAAUACAUGAAUGGAAACUUAAAUUUUUUUUUAUGCAACAGAGGAUUGAGCAUCA
B11: ENSG00000100485:stop:overlap|stop_codon|ENSG00000100485|stop_codon|NA|stop_codon (ssRNA)
RNA: GGGAGUUCUACAGUCCGACGAUCAUAUAUAUACACAUAUAUAUACACACACACACACAUUUUAUGUGUCAGUUUUCAAUAUAUAGUUAACACAAAAGCUCUCAGCUUUUAAUUCAAAUAUAGGGAAUAUUUUUAACUUCACAGCAACAGAGGAUUGAGCAUCA
B12: chr1:93888438:93888539:-|3pUTR|ENSG00000023909|msi1|total|mutant (ssRNA)
RNA: B10 RNA with U69C, A70C, U83C, A84C, U86C, A87C
B13: chr12:49764829:49764866:+|3pUTR|ENSG00000139644|msi1_unk|FALSE|overlapping (ssRNA)
RNA: GGGAGUUCUACAGUCCGACGAUCACUUUUAAAGAAAAUACCUAACAGAUUUUUAAUAUAGUUAUCUCUACCACUUUCUUUUCUAGUUUCUUGAUUUUCAGCUCAGGCUGCAUUCUAACUCAUACUGUGAAGACAAAGGUGUUUCAACAGAGGAUUGAGCAUCA
B14: chr3:125228010:125228111:-|3pUTR|ENSG00000163848|msi1|total|mutant (ssRNA)
RNA: B9 RNA with U83C, A84C
B15: chr12:64147824:64147925:+|3pUTR|ENSG00000196935|unk|FALSE|unique (ssRNA)
RNA: GGGAGUUCUACAGUCCGACGAUCCAUCUCUGUGGUGUCUUUGUUCCUUUCCUUUCAUUCAUCACUACUUUCUCCUUGACAGCUAGCUUGCAUUAAAUAAUGUGAAACUUUUACCUUUAAAAUAUUUUUUUAUCUCACUUUCAUCAACAGAGGAUUGAGCAUCA
B16: chr1:162785649:162785750:+|3pUTR|ENSG00000162733|unk|FALSE|unique (ssRNA)
RNA: GGGAGUUCUACAGUCCGACGAUCUGAAUGUUGUUUUUUUGAAUGAACAUAAGAUAGAAACAAAAACUUCUCAUCCAGUUAACUAGAGUGAAUGUAGGGAGAAUUGUUUUGCUUGUAACAUGGAGAGUUUAUUUUCAAGUGAGGCAACAGAGGAUUGAGCAUCA
B17: chr15:77046258:77046342:-|3pUTR|ENSG00000140391|msi1_unk|FALSE|overlapping (ssRNA)
RNA: GGGAGUUCUACAGUCCGACGAUCAAAAAUAUUUACUGUAGUCCAAUAAGAUAGCAGCUGUACAAAAUGACUAAAAUAGAUUGUAGGAUCAUAUGGCGUAUAUCUUGGUUCAUCUUCAAAAUCAGAGACUGAGCUUUGAAACUACAACAGAGGAUUGAGCAUCA
B18: chr2:128192346:128192447:+|3pUTR|ENSG00000136731|msi1|FALSE|unique (ssRNA)
RNA: GGGAGUUCUACAGUCCGACGAUCAGAAAAUGAUGUUACCACUAAAAUAUUUUCUCCAAGAAGGCAUACUGUAACAGAAAAGAUAGGUAAGAUAUUUUUUUCCCAAGAAGUAAGAAUUGAUUGUGCUGAAUGUUCAAACUCUGGCAACAGAGGAUUGAGCAUCA
B19: chr16:3727831:3727932:-|CDS|ENSG00000005339|unk|FALSE|bound_elsewhere (ssRNA)
RNA: GGGAGUUCUACAGUCCGACGAUCCGUCUCACCCCAGACUGGUUCCCCCCACCCCGGACUCGCAGUCACCAUGGCCAGCUCCAUAGAUCAGGGACACUUGGGGAACCCCGAACAGAGUGCAAUGCUCCCCCAGCUGAACACCCCCAACAGAGGAUUGAGCAUCA
B20: chr16:30193532:30193793:-|CDS|ENSG00000169627|control|control|control (ssRNA)
RNA: GGGAGUUCUACAGUCCGACGAUCGCCUUAGUAAGGGCGGAAGUGAGUUUUCCAGCGGAAGUGGCUCCUGUAAGGCAGCAAGGUAGCGUGGCCGGCGCCCGAGCUGGGGUUGUGUCCCUGCUGGGCUGCCGUUCCAGCUGGACUCAACAGAGGAUUGAGCAUCA
B21: chrX:101412715:101412817:+|CDS|ENSG00000126945|unk|FALSE|unique (ssRNA)
RNA: GGGAGUUCUACAGUCCGACGAUCGGGUAUGGAGGCUAUGAUGACUAUGGUGGCUAUAAUGAUGGAUAUGGCUUUGGGUCUGAUAGAUUUGGAAGAGACCUCAAUUACUGUUUUUCAGGAAUGUCUGAUCAUAGAUACGGAGAUCAACAGAGGAUUGAGCAUCA
B22: chr11:28036422:28036524:-|CDS|ENSG00000121621|unk|FALSE|unique (ssRNA)
RNA: GGGAGUUCUACAGUCCGACGAUCCAGCUCAAUGAUUCUCUUAGCAAAGAACUUCAGCCUAUUGUAUAUACACCAGAAGACUGUAGAAAAGCUUUUCAAAAUCCGUCUACAGUAACCUUAAUGAAACCAUCAUCAUUUACUACACAACAGAGGAUUGAGCAUCA

Each binder was assayed against MSI1 full-length (mouse, UniProt Q61474 1-362) (assay: nsRBNS (natural sequence RNA bind-n-seq); RBNS binding buffer (assumed for nsRBNS): 25 mM Tris pH 7.5, 150 mM KCl, 3 mM MgCl2, 0.01% Triton X-100, 500 ug/ml BSA, 20 U/ml SUPERase-In, 4 C; UNK is unkempt and MSI1 is Musashi-1; names of the RNAs are library labels; protein concentration not given here; high values mean tight binding).
Chain of MSI1 full-length (Q61474 whole entry): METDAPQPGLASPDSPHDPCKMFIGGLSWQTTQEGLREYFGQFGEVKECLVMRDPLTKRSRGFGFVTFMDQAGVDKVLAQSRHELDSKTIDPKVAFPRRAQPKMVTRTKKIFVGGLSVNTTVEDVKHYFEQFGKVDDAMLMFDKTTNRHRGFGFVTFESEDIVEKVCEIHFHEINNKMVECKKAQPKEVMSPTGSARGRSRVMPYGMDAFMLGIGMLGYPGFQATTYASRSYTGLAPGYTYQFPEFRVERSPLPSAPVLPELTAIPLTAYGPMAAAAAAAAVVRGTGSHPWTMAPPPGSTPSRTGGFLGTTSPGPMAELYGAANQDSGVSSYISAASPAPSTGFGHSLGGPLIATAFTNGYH
B1 gave a binding signal of 0.539 enrichment R.
In the case of B2, the binding signal is reported as 1.59 enrichment R.
In the case of B3, the binding signal is reported as 0.607 enrichment R.
B4 showed a binding signal of 0.365 enrichment R.
Binder B5 has a binding signal of 0.651 enrichment R.
Binder B6 has a binding signal of 0.407 enrichment R.
B7 was tested, and the binding signal was 0.654 enrichment R.
B8 showed a binding signal of 23.6 enrichment R.
B9 showed a binding signal of 5.53 enrichment R.
B10 was tested, and the binding signal was 28.4 enrichment R.
Binder B11 has a binding signal of 2.06 enrichment R.
B12 gave a binding signal of 0.484 enrichment R.
With B13 the binding signal was 3.05 enrichment R.
B14 gave a binding signal of 18.6 enrichment R.
With B15 the binding signal was 7.22 enrichment R.
In the case of B16, the binding signal is reported as 2.65 enrichment R.
For B17, the binding signal was 9.31 enrichment R.
Work on B18 yielded a binding signal of 0.593 enrichment R.
B19 showed a binding signal of 0.562 enrichment R.
In the case of B20, the binding signal is reported as 0.62 enrichment R.
B21 showed a binding signal of 0.771 enrichment R.
Work on B22 yielded a binding signal of 0.992 enrichment R.
